Among all 5,400 compounds or so, about 190 (3.5%) showed an effect of 50% or more. Shown is part of a subset that was picked to be rich in strong results. Non-standard residues stand in square brackets, D forms with d. Residues, ends and D or L forms follow the SMILES beside them. NMeF = CN[C@@H](Cc1ccccc1)C(=O)O
The compounds below were run on Vero-E6 (assay: primary screen, phospholipidosis by LipidTOX staining; higher = more effect of the substance). Settings: 10 µM.
In short: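 Single-concentration screen at 10 μM, with DMSO 0.1 v/v % and amiodarone 10 μM as controls. Read-out is LipidTOX Red phospholipid staining, which tolerates aldehyde fixation, in Vero-E6 cells.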

SMILES | result_ITMP [%]
CN1CCN(CCOc2cc(OC3CCOCC3)c3c(Nc4c(Cl)ccc5c4OCO5)ncnc3c2)CC1 | 58.5
CCn1c(=O)/c(=C2\Sc3ccccc3N2C)s/c1=C/c1cccc[n+]1CC | -7.97
CC(C)(C)c1ccc(-c2nc3cccc(N4CCN(Cc5ccc6nccnc6c5)CC4)c3[nH]2)cc1 | 5.05
Cc1ccc(C)c(Oc2ccncc2C(=O)N2CCN(C3CC3)c3ccccc32)c1 | -4.61
N#Cc1cc(CN2CCC(Nc3ncnc4sc(Cl)cc34)CC2)ccc1F | 18.7
O=C(O)CCc1nc2ccccc2[nH]1 | -0.69
COc1cc2c(NC3CCN(C(C)C)CC3)nc(C3CCCCC3)nc2cc1OCCCN1CCCC1 | 60.7
O=P([O-])(O)C(Cl)(Cl)P(=O)([O-])O | -2.27
O=C(Nc1ccccc1)Nc1ccc(-c2ccc(C(=O)[C@@H]3CCC[C@H]3C(=O)O)cc2)cc1 [R4A_0000400_001 / SPE_K28861668] | -3.95
O=C(CCCN1CCC2(CC1)C(=O)NCN2c1ccccc1)c1ccc(F)cc1 | 20.3
O=S(=O)([O-])Oc1ccc(C(c2ccc(OS(=O)(=O)[O-])cc2)c2ccccn2)cc1 | -7.14
CC(=O)c1ccc2c(c1)N(CCCN1CCN(CCO)CC1)c1ccccc1S2 | 74.4
O=C([O-])CCCc1ccccc1 | 0.94
CC(=O)c1ccc2c(c1)N(CCCN(C)C)c1ccccc1S2 | 42.6
CCn1cc(C(=O)[O-])c(=O)c2cc3c(cc21)OCO3 | -4.34
C[C@]12C=CC(=O)C=C1CCC1C2[C@@H](O)C[C@@]2(C)C1CC[C@]2(O)C(=O)COP(=O)([O-])[O-] (stereo partly shown) | -4.14
COC(=O)C1=C(C)NC(C)=C(C(=O)O[C@H]2CCN(Cc3ccccc3)C2)[C@H]1c1cccc([N+](=O)[O-])c1 | 21.2
Cc1ncc(COP(=O)([O-])O)c(CN(CCN(CC(=O)[O-])Cc2c(COP(=O)(O)O)cnc(C)c2[O-])CC(=O)[O-])c1[O-].[Mn+2] | -10.5
NC(N)=NC(=O)c1cnn(-c2cccc3ncccc23)c1C1CC1 | -1.94
O=S(=O)([O-])c1cc(I)c(O)c2ncccc12 | -9.09
O=c1ccn([C@@H]2O[C@H](COP(=O)([O-])OP(=O)([O-])OP(=O)([O-])O)C(O)C2O)c(=O)[nH]1 (stereo partly shown) | 0.02
O=C([O-])C(O)C(O)C(O)C(O)CO (stereo not shown) | -6.08
NC(CSC(c1ccccc1)(c1ccccc1)c1ccccc1)C(=O)O (stereo in doubt) | -1.96
CCOc1cc(C(C)(C)C)ccc1C1=N[C@@](C)(c2ccc(Cl)cc2)[C@@](C)(c2ccc(Cl)cc2)N1C(=O)N1CCN(CCCS(C)(=O)=O)CC1 | 106
Cc1onc(O)c1CC(N)C(=O)O (racemic) [R4A_0004356_001 / SPE_A34716233] | 0.42
CNc1ncc2cc(-c3cc(NC(=O)NCCC(C)(C)C)c(F)cc3C)c(C)nc2n1 | -7.16

SMILES | result_ITMP [%]
OCCN1CCN(CC/C=C2/c3ccccc3Sc3ccc(Cl)cc32)CC1 | 17.9
CN1CCC(Nc2ncc3ncnc(Nc4ccc(F)c(Cl)c4)c3n2)CC1 | 76.5
C=CCN(C)CCCCCCOc1ccc(C(=O)c2ccc(Br)cc2)c(F)c1 | 92.9
O=C(O)c1ccc(N[C@H]2O[C@H](CO)[C@@H](O)[C@H](O)[C@@H]2O)cc1 | -5.7
C[C@]12CC[C@@H](O)C[C@@H]1CC[C@@H]1[C@@H]2CC[C@]2(C)C(c3ccccc3)=CC[C@@H]12 | -2.07
O=C(/C=C/c1c(C(=O)[O-])[nH]c2cc(Cl)cc(Cl)c12)Nc1ccccc1 | 0.43
CSc1ccc(C(=O)c2nc(O)[nH]c2C)cc1 | -1.45
O=C(NOCC1CC1)c1ccc(F)c(F)c1Nc1ccc(I)cc1Cl | 1.02
CN(C)CC(O)Cn1c2ccc(Br)cc2c2cc(Br)ccc21 (stereo not shown) | 28.6
CN(C(=O)CN1C(=O)COc2cc(Cl)c(Cl)cc21)[C@@H](CN1CCCC1)c1ccc(-c2cccc(C(N)=O)c2)cc1 | 41.8
C[C@H](CCC(=O)O)[C@H]1CC[C@H]2[C@@H]3CC[C@@H]4C[C@H](O)CC[C@]4(C)[C@H]3CC[C@]12C | -0.58
O=C1[C@@H]2[C@H]3CC[C@H](C3)[C@@H]2C(=O)N1C[C@@H]1CCCC[C@H]1CN1CCN(c2nsc3ccccc23)CC1 | 3.52
Cc1cnc(Nc2ccc(N3CCN(C)CC3)cc2)nc1Nc1cccc(S(=O)(=O)NC(C)(C)C)c1 | 21.8
CC(=O)OCC1=C(C(=O)[O-])N2C(=O)[C@@H](NC(=O)CSc3ccncc3)[C@H]2SC1 | -1.36
c1cc(OCCN2CCCCC2)cc(-c2n[nH]c3ccc(-c4ncn[nH]4)cc23)c1 | -0.52
O=C(Nc1ccccc1)OCC(CN1CCCCC1)OC(=O)Nc1ccccc1 (stereo not shown) | 54.4
CC(C)N(C[C@H]1O[C@@H](n2cnc3c(N)ncnc32)[C@H](O)[C@@H]1O)C1CC(CCc2nc3cc(C(C)(C)C)ccc3[nH]2)C1 (stereo partly shown) | -3.75
CSCC[C@H](NC(=O)[C@H](CC(C)C)NC(=O)[C@@H](Cc1c[nH]c2ccccc12)NC(=O)[C@H](Cc1ccccc1)N(C)C(=O)[C@@H](Cc1c[nH]c2ccccc12)NC(=O)[C@@H](N)CCCN=C(N)N)C(N)=O (H-R[dW][NMeF][dW]LM-NH2) | -1.85
CCC1=C[C@@H]2C[N@@]3CCc4c([nH]c5ccccc45)[C@@](C(=O)OC)(C2)[C@@H]13 | 6.61
C=C[C@H]1C[N@]2CC[C@H]1C[C@@H]2[C@@H](O)c1ccnc2ccc(OC)cc12 | 11.5
COc1ccccc1C1(O)CCN(CCCn2c3ccccc3c3ccccc32)CC1 | 52.4
O=C(O)c1ccccc1C(=O)Nc1ccc(-c2ccccc2)cc1 | -1.06
CN1[C@@H]2CC[C@H]1C[C@@H](OC(=O)c1c[nH]c3ccccc13)C2.CN1[C@@H]2CC[C@H]1C[C@H](OC(=O)c1c[nH]c3ccccc13)C2 | 19.1
CO[C@@]1(NC(=O)C(C(=O)[O-])c2ccc(O)cc2)C(=O)N2C(C(=O)[O-])=C(CSc3nnnn3C)CO[C@@H]21 (stereo partly shown) | -4.09
N=C1NCCN1CC(=O)O | 1.96
CC[C@@H](C)C[C@@H](C)CCCCCCCCC(=O)N[C@H]1C[C@@H](O)[C@@H](NCCN)NC(=O)[C@@H]2[C@@H](O)CCN2C(=O)[C@H]([C@H](O)CCN)NC(=O)[C@H]([C@H](O)[C@@H](O)c2ccc(O)cc2)NC(=O)[C@@H]2C[C@@H](O)CN2C(=O)[C@H]([C@@H](C)O)NC1=O | -8.5
